The whole screen tested about 96,000 compounds, of which about 20,000 (21%) were called active.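 How the source made its calls: active means CYP2C19 inhibition above a set limit at 5 µM in the primary screen (cut at about 50% in these data); inactive means the rest.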 Only a sample is shown.
Target: Cytochrome P450 2C19 (Homo sapiens) (UniProt P33261)
Assay: blockers of cytochrome P450 2C19 activity – biochemical, luminescence, ADME assay, primary screen (AID 778);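 further: plate controls were negative control wells for no effect and 2.5 mM tranylcypromine positive control for full effect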
Settings: CYP2C19 Supersomes, luciferin-H EGE luminescence, 30 min; at 5 µM; stronger effect = higher value

Chain of Cytochrome P450 2C19 (Homo sapiens) (P33261 whole entry, looked up): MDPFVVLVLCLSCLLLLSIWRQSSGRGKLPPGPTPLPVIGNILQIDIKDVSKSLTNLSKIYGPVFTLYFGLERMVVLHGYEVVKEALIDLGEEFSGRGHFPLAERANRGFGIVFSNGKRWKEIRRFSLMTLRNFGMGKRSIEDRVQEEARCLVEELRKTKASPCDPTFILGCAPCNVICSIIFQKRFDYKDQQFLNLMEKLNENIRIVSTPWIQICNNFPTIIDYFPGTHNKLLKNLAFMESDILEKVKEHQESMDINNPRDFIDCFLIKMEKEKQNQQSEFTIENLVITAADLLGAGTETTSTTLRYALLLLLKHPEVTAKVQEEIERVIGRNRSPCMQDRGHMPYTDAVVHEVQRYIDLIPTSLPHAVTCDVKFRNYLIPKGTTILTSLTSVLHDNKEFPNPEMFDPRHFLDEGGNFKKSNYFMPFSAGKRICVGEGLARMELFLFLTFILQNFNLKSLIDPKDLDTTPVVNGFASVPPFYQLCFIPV

inhibition, active:
CC(C(=O)Nc1ccc(F)c(F)c1F)N1CCCCCC1 (configuration not stated) 64.6%
CCCc1nc2ccccc2c(=O)n1/N=C/c1ccc(O)c(O)c1 54.2%
O=C(CSc1nnc(-c2ccco2)n1CC1CCCO1)c1ccccc1 (configuration not stated) 70.4%
Cc1nnc(SCc2cc(=O)[nH]c(N3CCN(Cc4ccccc4)CC3)n2)s1 50.4%
COC(=O)c1ccc(OCC(=O)NC(C)(C)C)cc1 67.1%
COc1ccc(F)cc1S(=O)(=O)Nc1ccc2c(c1)OCO2 69.4%
NC(=O)CSc1oc(-c2cccs2)nc1S(=O)(=O)c1ccccc1 79.2%
CCCc1nc2ccccc2c(C(=O)OCc2nnc(-c3cc(OC)c(OC)c(OC)c3)o2)c1CC 69.1%
c1ccc2c(C[n+]3csc4ccccc43)cccc2c1 60.7%
O=C(c1ccco1)N1CCN(C(=O)C2c3ccccc3Oc3ccccc32)CC1 88.7%
Cc1ccc(C(=O)OCC(=O)NCc2ccc3c(c2)OCO3)s1 64%
Cc1ccc(C)c(N2C(=O)CS/C2=N\NC(=O)c2ccccc2Cl)c1 63.7%
c1ccc(CCc2nc(-c3ccncc3)no2)cc1 97.5%

inhibition, inactive:
CCOC1CS(=O)(=O)CC1OCC (configuration not stated) -10.9%
Cc1c(NC(=O)/C=C/C(=O)O)cccc1[N+](=O)[O-] 26.2%
Cc1ccc(C(=O)NNC(=O)OC(C)(C)C)c(Cl)c1 14.6%
N#C/C(=C1/CCCN1)c1ccccn1 -7.3%
CCOC(=O)C1C(=O)NCC1c1ccccc1 (configuration not stated) -0.1%
CC(=O)c1cc2c(cc1N)OCO2 5.3%
Cc1nn(-c2ccccc2)c(C)c1C(=O)OCC(=O)NC(=O)NC1CCCCC1 28.3%
CC(C)c1ccc(Nc2ncccc2C#N)cc1 22.2%
Cn1c(/C(C#N)=C2/CCCCCN2)nc2ccccc21 47.6%
CNC(=O)CN1C(=O)c2ccccc2S1(=O)=O -9.3%
Cc1ccccc1S(=O)(=O)Cc1ccc(C(=O)NCCN2CCCCC2C)o1 (configuration not stated) 4.1%
COc1ccc(-c2cc(C)nc3nc(N)nn23)cc1 -16.3%
NC(=O)COc1ccc2c3c(c(=O)oc2c1)CCCCC3 -3.8%
CCC(=O)c1ccc(OCC(O)CN2CC(C)OC(C)C2)cc1 (configuration not stated) 39.4%
Cc1ccc(C2=CSC3=NS(=O)(=O)CCN23)cc1C 2.5%
O=C(NC(c1ccccc1)c1ccccc1)N1CCN(CCO)CC1 3.6%
O=S(=O)(NC1CCCCC1)c1ccc(F)c2ccccc12 26.5%
O=C(COc1ccc(F)cc1)N(CC1=CCS(=O)(=O)C1)c1ccccc1 -5.1%
COc1ccc(C)cc1NC(=O)CCC(=O)Nc1nnc(C(F)(F)F)s1 -1.8%
CN(C(=O)CSc1nc(C2CC2)nc2ccccc12)c1nc(-c2ccccc2)cs1 12.3%
COc1ccc(C(=O)NCc2cn3ccccc3n2)cc1 1.2%
Cc1ccc(-c2noc(CC(c3ccccc3)c3ccccc3)n2)cc1 19.9%
CN1/C(=C\C=C2\N=C(c3ccc(F)cc3)OC2=O)C(C)(C)c2ccccc21 45.9%
CCOC(=O)c1ccc(NC(=O)Cn2nnc(-c3ccc(C)cc3)n2)cc1 8.5%
COc1ccccc1-c1n[nH]c2c1[C@H](C)CC[C@H]2C(C)C 21%
CCCn1nc2cc(C(=O)NCc3ccccc3)ccc2c1OCC 2.2%
CCN1CCN(Cc2nc3c(c(=O)n(C)c(=O)n3C)n2CC(=O)c2ccccc2)CC1 4.3%
COc1ccc(OCCCC(=O)Oc2ccc(OC)cc2)cc1 6.3%
COC(=O)[C@@H](NC(=O)NCc1cccc(OC)c1)C(C)C 5.8%
CCOC(=O)N1CCN(C(=O)c2n[nH]c(=O)c3ccccc23)CC1 -2.6%
O=C(O)C1CC=CCC1C(=O)NCCc1ccccc1 (configuration not stated) -8.8%
ONC(=Nc1ccccc1)c1ccccc1Cl 32.8%
Cc1ccc(C(c2sc3nc(C)nn3c2O)N2CCN(c3ccc(F)cc3)CC2)cc1 (configuration not stated) 42.9%
C/C(=N\O)C1(C)N(O)C(C)(C)C(c2ccc(Br)cc2)=[N+]1[O-] (configuration not stated) -15.7%
Cc1cc(=O)oc(C)c1C(=O)NCc1ccc(F)cc1 33.5%
O=C1C=C(c2ccc(Cl)cc2)C(=O)N1Nc1ccccc1 19.7%
COc1ccc(-c2cn(-c3ccc(C)cc3)c(=O)n2CC(=O)Nc2ccc(OC)c(OC)c2)cc1 16.2%
Cc1noc(NS(=O)(=O)c2ccc(N/C=C/C(=O)c3ccccc3)cc2)c1C -5.7%
CCc1ccc(C(=O)CSc2nnc(C)c(=O)[nH]2)cc1 19.3%
CCN(CC)Cc1c(C(=O)OC)nnn1-c1nonc1N 4.8%
O=C1/C(=C\Nc2ccccc2)CCN1c1ncccn1 7.1%
CCOC(=O)N1CCC(NC(=O)Cn2cc3c(n2)CCCCC3)CC1 1.5%
COC(=O)Nc1ncc(CN2C(=O)c3ccccc3C2=O)s1 8.1%
COc1ccc(N2CCN(CCNC(=O)CCN3C(=O)COc4ccccc43)CC2)cc1 6.4%
Cc1ccnc(NC(=O)c2ccc(NC(=O)c3ccco3)cc2)c1 13.1%
CSc1ccc(C#N)cc1NC(=O)c1ccc(Cl)cc1 3%
COc1ccc(CCNC(=O)CCn2c(=O)oc3ccccc32)cc1OC 1.4%
COc1ccc(OC)c(/C=N/NC(=O)CSc2nnc(C)n2-c2ccccc2)c1 23.2%
COC(=O)Nc1c(C)n(C)n(-c2ccccc2)c1=O -13.8%

Source: PubChem BioAssay AID778 (Sanford-Burnham Center for Chemical Genomics, 2007)
